Ten sequences from article doi:10.1101/2024.03.05.583629 can be followed below.

In this assay the target is pT7_6His-AlfaTag-HOXD13 (human, UniProt P35453 263-343). Kind of assay: PADIT-seq. As to conditions: dsDNA, one strand shown.
pT7_6His-AlfaTag-HOXD13, sequence (P35453 263-343): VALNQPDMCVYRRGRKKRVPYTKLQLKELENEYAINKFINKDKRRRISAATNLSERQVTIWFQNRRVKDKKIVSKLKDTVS
Sequence “CTCGAGGATATCAAGATCTGGCCTCGGCGACGTAAAAGGAACCTCTAGCTAGCCGACTCACTATAGGGATAATCGCCCTGAGCAAAGACC” displayed a binding signal of 0.404 ± 0.076 log2FC. Then “CTCGAGGATATCAAGATCTGGCCTCGGCGTTTTATCAGGAACCTCTAGCTAGCCGACTCACTATAGGGATAATCGCCCTGAGCAAAGACC”, with 2.41 ± 0.0928 log2FC; and “CTCGAGGATATCAAGATCTGGCCTCGGCCCGTTAAAAGGAACCTCTAGCTAGCCGACTCACTATAGGGATAATCGCCCTGAGCAAAGACC”, with 2.37 ± 0.0792 log2FC; and “CTCGAGGATATCAAGATCTGGCCTCGGCGCATTAAAAGGAACCTCTAGCTAGCCGACTCACTATAGGGATAATCGCCCTGAGCAAAGACC”, with 1.77 ± 0.0683 log2FC. Next, “CTCGAGGATATCAAGATCTGGCCTCGGCATTTTACCGGGAACCTCTAGCTAGCCGACTCACTATAGGGATAATCGCCCTGAGCAAAGACC”: 1.17 ± 0.0862 log2FC; “CTCGAGGATATCAAGATCTGGCCTCGGCCACGTAAAAGGAACCTCTAGCTAGCCGACTCACTATAGGGATAATCGCCCTGAGCAAAGACC”: 1.76 ± 0.0916 log2FC. Turning to “CTCGAGGATATCAAGATCTGGCCTCGGCTGTATAAAAGGAACCTCTAGCTAGCCGACTCACTATAGGGATAATCGCCCTGAGCAAAGACC”, the binding signal was 2.01 ± 0.0809 log2FC. Then “CTCGAGGATATCAAGATCTGGCCTCGGCTTTTTATGTGGAACCTCTAGCTAGCCGACTCACTATAGGGATAATCGCCCTGAGCAAAGACC”, with 2.89 ± 0.0872 log2FC; and “CTCGAGGATATCAAGATCTGGCCTCGGCCGTATAAAAGGAACCTCTAGCTAGCCGACTCACTATAGGGATAATCGCCCTGAGCAAAGACC”, with 2.31 ± 0.0858 log2FC.

“CTCGAGGATATCAAGATCTGGCCTCGGCTTTTTACGTGGAACCTCTAGCTAGCCGACTCACTATAGGGATAATCGCCCTGAGCAAAGACC” displayed a binding signal of 2.42 ± 0.0834 log2FC.
